Laboratory results: PubChem BioAssay AID1159580 (chemical genetic matrix, 2015)
Hit rate of the full screen: of about 5,500 compounds, about 2,000 (36%) were called active. Not shown: some 18% with an inconclusive outcome. Rule as the data show it: active = normalized growth mostly below about 0.91 (no sharp cut-off); inconclusive = no clear call, values can overlap the other calls; inactive = mostly above about 0.92. Some of the results follow.

Assay: chemical genetic growth profiling, strain panel (AID 1159580);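 also: tested at 20 µM; growth read once vehicle control cultures reached saturation at 30 °C; 1 = growth at the plate median or of vehicle wells; lower values mean less growth of the strain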
Settings: growth OD

Measured: normalized growth

O=C(O)C1=C[C@@H](O)[C@@H](O)[C@H](O)C1
inactive: S. cerevisiae deletion strains, locus YJR043C, strain POL32, active compounds read low 1.02 | S. cerevisiae deletion strains, locus YJR066W, strain TOR1, active compounds read low 0.928 | S. cerevisiae deletion strains, locus YJR075W, strain HOC1, active compounds read low 1.01 | S. cerevisiae deletion strains, locus YKL009W, strain mrt4, active compounds read low 1 | S. cerevisiae deletion strains, locus YKL068W, active compounds read low 1 | S. cerevisiae deletion strains, locus YKL085W, strain MDH1 (second series), active compounds read low 1.01 | S. cerevisiae deletion strains, locus YKL085W, strain MDH1, active compounds read low 1.01 | S. cerevisiae deletion strains, locus YKL160W, strain elf1, active compounds read low 0.987 | S. cerevisiae deletion strains, locus YKR001C, strain vps1, active compounds read low 1.07 | S. cerevisiae deletion strains, locus YKR026C, strain gcn3, active compounds read low 0.999 | S. cerevisiae deletion strains, locus YKR091W, strain srl3, active compounds read low 0.969 | S. cerevisiae deletion strains, locus YLL001W, strain dnm1, active compounds read low 0.995 | S. cerevisiae deletion strains, locus YLL026W, active compounds read low 0.975 | S. cerevisiae deletion strains, locus YLL041C, strain sdh2, active compounds read low 0.978 | S. cerevisiae deletion strains, locus YLR027C, strain aat2, active compounds read low 0.996 | S. cerevisiae deletion strains, locus YLR039C, strain RIC1, active compounds read low 1.1 | S. cerevisiae deletion strains, locus YLR058C, strain SHM2, active compounds read low 1.01 | S. cerevisiae deletion strains, locus YLR102C, strain apc9, active compounds read low 1.01 | S. cerevisiae deletion strains, locus YLR113W, strain HOG1, active compounds read low 1.01 | S. cerevisiae deletion strains, locus YLR221C, strain rsa3, active compounds read low 0.982 | S. cerevisiae deletion strains, locus YLR258W, strain gsy2, active compounds read low 0.974 | S. cerevisiae deletion strains, locus YLR262C, strain YPT6 (second series), active compounds read low 0.952 | S. cerevisiae deletion strains, locus YLR262C, strain YPT6, active compounds read low 1.13 | S. cerevisiae deletion strains, locus YLR268W, strain sec22, active compounds read low 1.05 | S. cerevisiae deletion strains, locus YLR320W, strain mms22, active compounds read low 0.985 | S. cerevisiae deletion strains, locus YLR330W, strain CHS5, active compounds read low 1.01 | S. cerevisiae deletion strains, locus YLR342W, strain FKS1 (second series), active compounds read low 1.05 | S. cerevisiae deletion strains, locus YLR342W, strain FKS1, active compounds read low 0.985 | S. cerevisiae deletion strains, locus YLR357W, strain rsc2, active compounds read low 0.973 | S. cerevisiae deletion strains, locus YLR370C, strain arc18, active compounds read low 0.994 | S. cerevisiae deletion strains, locus YLR371W, strain rom2, active compounds read low 1.02 | S. cerevisiae deletion strains, locus YLR384C, strain iki3, active compounds read low 0.979 | S. cerevisiae deletion strains, locus YLR418C, strain cdc73, active compounds read low 0.986 | S. cerevisiae deletion strains, locus YML016C, strain PPZ1, active compounds read low 1.02 | S. cerevisiae deletion strains, locus YML032C, strain rad52, active compounds read low 0.993 | S. cerevisiae deletion strains, locus YML120C, strain ndi1, active compounds read low 0.982 | S. cerevisiae deletion strains, locus YML124C, strain tub3, active compounds read low 1 | S. cerevisiae deletion strains, locus YMR058W, strain fet3, active compounds read low 0.973 | S. cerevisiae deletion strains, locus YMR078C, strain ctf18, active compounds read low 1.01 | S. cerevisiae deletion strains, locus YMR125W, strain sto1, active compounds read low 0.968 | S. cerevisiae deletion strains, locus YMR129W, active compounds read low 0.986 | S. cerevisiae deletion strains, locus YMR205C, strain PFK2, active compounds read low 0.984 | S. cerevisiae deletion strains, locus YMR223W, strain ubp8, active compounds read low 0.987 | S. cerevisiae deletion strains, locus YMR231W, strain pep5, active compounds read low 0.967 | S. cerevisiae deletion strains, locus YMR263W, strain SAP30, active compounds read low 1.02 | S. cerevisiae deletion strains, locus YMR307W, strain GAS1, active compounds read low 1.04 | S. cerevisiae deletion strains, locus YNL067W, strain RPL9B, active compounds read low 1.01 | S. cerevisiae deletion strains, locus YNL071W, strain lat1, active compounds read low 0.982 | S. cerevisiae deletion strains, locus YNL183C, strain NPR1, active compounds read low 0.962 | S. cerevisiae deletion strains, locus YNL209W, strain ssb2, active compounds read low 0.983 | S. cerevisiae deletion strains, locus YNL233W, strain BNI4, active compounds read low 1.03 | S. cerevisiae deletion strains, locus YNL248C, strain rpa49, active compounds read low 0.965 | S. cerevisiae deletion strains, locus YNL250W, strain rad50, active compounds read low 1.03 | S. cerevisiae deletion strains, locus YNL271C, strain bni1, active compounds read low 1.01 | S. cerevisiae deletion strains, locus YNL298W, strain CLA4, active compounds read low 1.01 | S. cerevisiae deletion strains, locus YNL307C, strain MCK1, active compounds read low 1.02 | S. cerevisiae deletion strains, locus YNL322C, strain KRE1 (second series), active compounds read low 0.986 | S. cerevisiae deletion strains, locus YNR049C, strain mso1, active compounds read low 0.989 | S. cerevisiae deletion strains, locus YNR052C, strain pop2, active compounds read low 1.01 | S. cerevisiae deletion strains, locus YOL012C, strain htz1 0.985 | S. cerevisiae deletion strains, locus YOL147C, strain pex11, active compounds read low 0.993 | S. cerevisiae deletion strains, locus YOR001W, strain rrp6, active compounds read low 0.993 | S. cerevisiae deletion strains, locus YOR061W, strain CKA2, active compounds read low 1.01 | S. cerevisiae deletion strains, locus YOR069W, strain VPS5, active compounds read low 1.01 | S. cerevisiae deletion strains, locus YOR070C, strain gyp1, active compounds read low 0.996 | S. cerevisiae deletion strains, locus YOR080W, strain dia2, active compounds read low 0.99 | S. cerevisiae deletion strains, locus YOR083W, strain WHI5, active compounds read low 0.982 | S. cerevisiae deletion strains, locus YOR106W, strain vam3, active compounds read low 0.972 | S. cerevisiae deletion strains, locus YOR136W, strain idh2, active compounds read low 1.01 | S. cerevisiae deletion strains, locus YOR144C, strain elg1, active compounds read low 1 | S. cerevisiae deletion strains, locus YOR184W, strain ser1, active compounds read low 1.02 | S. cerevisiae deletion strains, locus YOR231W, strain MKK1, active compounds read low 0.981 | S. cerevisiae deletion strains, locus YOR265W, strain rbl2, active compounds read low 0.977 | S. cerevisiae deletion strains, locus YOR270C, strain vph1, active compounds read low 0.969 | S. cerevisiae deletion strains, locus YOR290C, strain snf2, active compounds read low 0.988 | S. cerevisiae deletion strains, locus YOR316C, strain cot1, active compounds read low 0.996 | S. cerevisiae deletion strains, locus YPL051W, strain arl3, active compounds read low 0.977 | S. cerevisiae deletion strains, locus YPL078C, strain atp4, active compounds read low 0.987 | S. cerevisiae deletion strains, locus YPL106C, strain sse1, active compounds read low 0.973 | S. cerevisiae deletion strains, locus YPL240C, strain hsp82, active compounds read low 0.989 | S. cerevisiae deletion strains, locus YPL241C, strain CIN2, active compounds read low 1.01 | S. cerevisiae deletion strains, locus YPL256C, strain CLN2, active compounds read low 0.978 | S. cerevisiae deletion strains, locus YPR119W, strain clb2, active compounds read low 1 | S. cerevisiae deletion strains, locus YPR141C, strain kar3, active compounds read low 1 | S. cerevisiae deletion strains, locus YPR163C, strain tif3, active compounds read low 0.995 | S. cerevisiae deletion strains, locus YPR167C, strain met16, active compounds read low 0.999 | S. cerevisiae deletion strains, strain wtn01, active compounds read low 1.05 | S. cerevisiae strains, strain wild type, active compounds read low 1.02
